D1 antag – blocks dopamine activation of the human D1 receptor. activity change, negative = inhibition, % at 10 µM. HEK293 TREx D1 cells, calcium flux, dopamine EC80; stronger effect = lower value. 360,000 tested, 3.2% active. AID 504652; in the data active means activity change below about -30%
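Compound effects on dopamine-evoked calcium signalling were measured in tetracycline-induced HEK293 Trex D1 cells. Dopamine at EC80 followed a 180 s compound pre-read, and fluorescence was tracked kinetically for 180 s more.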
D1 ag – activates the human D1 dopamine receptor; HEK293 T-REx D1 cells, calcium flux, agonist mode; activation, % at 2 µM; 360,000 tested, 1% active; AID 504660; in the data active means activation above about 30%
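Agonism was scored from calcium flux recorded over 180 s (1 read/s) after pintool compound addition, following a 10-cycle baseline. Cells were inducible force-coupled HEK293 TREx D1, plated overnight at 30 C and loaded with no-wash calcium dye.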
USP2a block – blocks human ubiquitin-specific protease USP2a. O75604. USP2 core, Ub-CHOP2 coupled fluorogenic reporter, 485/531. Potency, µM (top dose mostly 38.3 µM), usual class: inhibitors. 330,000 tested, 0.01% active. AID 463254
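USP2 core (10nM final) preincubated 30min RT with compound in 20mM Tris-HCl pH 8.0, 2mM CaCl2, 2mM beta-mercaptoethanol, 0.05% CHAPS; 25nM Ub-CHOP2 plus 25nM reporter substrate added, fluorescence (Ex485/Em531) read after 60min.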
D1 PAM – potentiators of human D1 dopamine receptor; HEK293 TREx D1 cells, calcium flux, dopamine EC20 potentiation; potentiation, % at 10 µM; 360,000 tested, 0.036% active; AID 504651; P21728; in the data active means potentiation above about 30%
Eya2 inh – blocks the phosphatase activity of human Eya2; recombinant Eya2, OMFP fluorescence dephosphorylation (OMFP is methylfluorescein phosphate); O00167; Potency, µM (series often up to 76.9 µM), actives largely listed as inhibitors; 330,000 tested, 0.006% active
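Eya2 protein (added as 0.2 uM solution) was preincubated with compound for 10 min at ambient temperature in 50 mM HEPES pH 7.5, 50 mM NaCl, 5 uM MgCl2, 0.05% BSA, 1 mM DTT. OMFP (added at 50 uM) then reacted 10 min; fluorescence read at 485/525 nm.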
GALK inh – inhibitors of human galactokinase | 270,000 tested, 0.007% active | P51570 | Potency, µM (highest dose often 57.5 µM), usual class: inhibitors | Purified GALK, Kinase-Glo residual ATP luminescence | AID 1868
Target sequence (P51570 whole entry, looked up): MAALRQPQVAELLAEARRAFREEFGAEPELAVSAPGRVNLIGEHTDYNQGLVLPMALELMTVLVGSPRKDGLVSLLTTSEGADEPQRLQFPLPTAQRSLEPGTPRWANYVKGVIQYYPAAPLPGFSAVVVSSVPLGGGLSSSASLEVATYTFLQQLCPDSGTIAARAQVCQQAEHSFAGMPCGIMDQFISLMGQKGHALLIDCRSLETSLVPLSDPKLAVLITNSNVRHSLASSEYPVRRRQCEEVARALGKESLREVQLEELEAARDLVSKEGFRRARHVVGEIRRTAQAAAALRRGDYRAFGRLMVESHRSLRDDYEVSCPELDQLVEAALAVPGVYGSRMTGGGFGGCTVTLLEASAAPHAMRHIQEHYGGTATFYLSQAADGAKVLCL
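Luminescence from leftover ATP (Ultra-Glo luciferase/luciferin) served as read-out after a 1 h room-temperature reaction of 5 nM GALK with 35 uM ATP and 100 uM galactose.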
Numbers stand for hits; . = inactive; / = no result shown; ! = not active in a repeat. Shown are actives, neighbours in structure and some others; about 3.9% of the full set was active somewhere. Unless noted, the call rests on the fitted dose curve; in most records, active means well fitted inhibition curve with a large enough effect; inconclusive means small, poorly fitted or top-dose-only effect, or effect the other way; inactive means flat fitted curve, though single readings scatter.

SMILES | D1 antag | D1 ag | USP2a block | D1 PAM | Eya2 inh | GALK inh
CN1CCc2cc(Cl)c(O)cc2[C@@H](c2ccccc2)C1 | -89 | . | . | . | . | .
CCN1C/C(=C/c2ccc(N3CCOCC3)cc2)C(=O)/C(=C/c2ccc(N3CCOCC3)cc2)C1 | . | 88 | . | . | . | .
COc1ccccc1C1=CC(=O)C[C@H](c2ccc(Cl)cc2)C1 | -36 | . | . | . | . | /
CCCCCCSc1nsc(NC(=O)CCC)n1 | -39.1 | . | . | . | . | .
COc1ccc(C2(C(=O)Nc3cc(C)on3)CCOCC2)cc1 | -60.1 | . | . | . | . | .
Cn1nc(-c2ccccn2)nc2c(=O)n(C)c(=O)nc1-2 | . | . | . | . | . | 1µM
CN(C)S(=O)(=O)c1ccc(N2CCCC2)c(C(=O)Nc2ccc(F)cc2F)c1 | . | . | . | . | . | /
COc1ccccc1Cc1nc2ccccc2nc1SCC(=O)Nc1ccccc1C(F)(F)F | . | . | / | . | / | /
CC(C)CC1NC(=O)N(CC(=O)NC2CCCc3ccccc32)C1=O (configuration not stated) | -36.3 | . | . | . | . | .
COc1ccc(NC(=O)COC(=O)CC2CC3CCC2C3)c([N+](=O)[O-])c1 (configuration not stated) | -96.6 | . | . | . | . | .
CCOC(=O)c1cc(S(=O)(=O)N2CCN(c3ccc(C(C)=O)cc3)CC2)[nH]n1 | . | . | / | . | / | /
CN1CCc2cc(O)c(O)cc2C(c2ccccc2)C1 (configuration not stated) | -88 | . | . | . | . | /
COc1cccc(/C(O)=C/c2nc3ccc(C(=O)NCCc4cccc(C)c4)cc3[nH]c2=O)c1 | -41 | 46 | . | . | . | .
CCc1ccc(S(=O)(=O)c2cn(Cc3ccccc3F)c3cc(OC)c(OC)cc3c2=O)cc1 | . | . | / | . | / | /
COc1ccc(NC(=O)CSc2nc(-c3cccs3)cc(C(F)(F)F)n2)c(OC)c1 | . | . | / | . | / | /
Cc1ccc(NC(=O)C2CCN(S(=O)(=O)c3cccs3)CC2)cc1 | -37.4! | . | . | . | . | .
COc1ccc(S(=O)(=O)N(CC(=O)NCCSCc2ccccc2)c2ccc(C)cc2)cc1 | . | 31.8 | / | . | / | /
CC(C)(C)C(=O)N1CCN(c2ccc(Cl)cc2[N+](=O)[O-])CC1 | . | . | . | . | . | .
O=C(COc1ccc(S(=O)(=O)Nc2ccc(Cl)cc2)cc1)N1CCOCC1 | . | 31 | . | . | . | .
Cc1ccc(NC(=O)CN2C(=O)COc3ccc(S(=O)(=O)NC4CCCC4)cc32)cc1Cl | . | . | / | . | / | /
O=C(NC1CC(=O)N(c2ccc(Cl)cc2)C1)c1ccc(S(=O)(=O)N2CCOCC2)cc1 (configuration not stated) | / | . | / | . | / | /
O=C1N/C(=C\c2ccc(O)cc2)C(=O)c2ccccc21 | . | 32 | . | . | . | .
CCC(C)(C)NC(=O)CN(C(=O)c1snc(C(N)=O)c1N)c1ccc2nc(C)sc2c1 | -55 | . | . | . | . | .
O=C(Cc1ccccc1)Nc1nc(-c2cccs2)cs1 | -31 | . | . | . | . | .
CCC1Sc2ccccc2N(CC(=O)NC2CC2)C1=O (configuration not stated) | -74 | . | . | . | . | .
SMILES | D1 antag | D1 ag | USP2a block | D1 PAM | Eya2 inh | GALK inh
COc1ccc(C(=O)NC2CC2)cc1OC1CCN(Cc2ccc(F)c(F)c2)CC1 | . | . | . | . | . | .
COc1ccc(-c2nc3ccccc3o2)cc1NC(=O)c1ccc(OCC(C)C)cc1 | . | . | / | . | / | /
C=CCNc1nc(Nc2ccc([N+](=O)[O-])cc2)nc(OCC)n1 | -54.6 | . | . | . | . | /
Cc1cccc(CNC(=O)c2cnc3c(-c4cccc(C)c4)c(C)nn3c2C)c1 | -33.2 | . | / | . | / | /
COc1cc(C(=O)Nc2ccc3oc(-c4ccc(C)c(Br)c4)nc3c2)cc(OC)c1OC | . | . | / | . | / | /
Cc1ccccc1OCC(=O)OCC(=O)c1ccc(OC(=O)c2ccccc2)cc1 | . | . | . | . | . | .
Cc1cccc2sc(N(CCCN(C)C)C(=O)c3sc4ccccc4c3Cl)nc12 | . | . | . | . | . | .

Assay outcomes as filed in PubChem BioAssay.
